Test results as given in PubChem BioAssay (EPA / NIEHS).
Where “and” joins values, the source holds several entries; their conditions need not be identical. Identical values can stand only once. Inconclusive results are not listed. More than one record can exist for a structure, and the calls need not agree. Calls of active or inactive are those of the source. Rule for the calls, unless noted: active = hit-call score of the fitted dose curve at least 0.9, where 1 is the maximum; inconclusive = response in the unintended direction; inactive = score below 0.9.

How the values were obtained:
[1] = read-out: Thyroid Hormone Responsive (THRSP), THRSP (gene 7069); assay: LTEA_HepaRG_THRSP: Life Technologies and Expression Analysis (LTEA) Assay for Thyroid Hormone Responsive (THRSP) using HepaRG (AID 2283536; active = hit-call score of the fitted dose curve at least 0.9, where 1 is the maximum; inactive = score below 0.9); details: mRNA level, 48 h; actives raise or lower the signal
How it was run: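 Cell model: human HepaRG, approx. 100,000 cells/well, 0.5% DMSO vehicle. Exposure lasts 48 h; phenobarbital 1 mM serves as induction positive control. Gene expression is measured by qRT-PCR against three endogenous control genes.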

[2] = read-out: Cellular tumor antigen p53 (Homo sapiens) (UniProt P04637); assay: LTEA_HepaRG_TP53: Life Technologies and Expression Analysis (LTEA) Assay for Tumor Protein P53 (TP53) using HepaRG (AID 2283537; active = hit-call score of the fitted dose curve at least 0.9, where 1 is the maximum; inactive = score below 0.9); details: mRNA level, 48 h; actives raise or lower the signal
How it was run: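 TP53 transcript measured by qRT-PCR, normalized to three housekeeping genes, after 48 h treatment of human HepaRG cultures with chemicals from 100 uM downward in half-log steps (0.5% DMSO vehicle, serum-free induction medium). Up- or down-regulation fitted against DMSO.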

[3] = read-out: UDP glucuronosyltransferase (UGT1A1), UGT1A1 (gene 54658); assay: LTEA_HepaRG_UGT1A1: Life Technologies and Expression Analysis (LTEA) Assay for UDP glucuronosyltransferase (UGT1A1) using HepaRG (AID 2283538; active = hit-call score of the fitted dose curve at least 0.9, where 1 is the maximum; inactive = score below 0.9); details: mRNA level, 48 h; actives raise or lower the signal
How it was run: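 mRNA induction or loss of UGT1A1, by TaqMan qRT-PCR, in duplicate HepaRG wells after 48 h exposure to half-log dilutions topping at 100 uM; DMSO (0.5%) served as baseline.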

[4] = read-out: UDP glucuronosyltransferase (UGT1A6), UGT1A6 (gene 54578); assay: LTEA_HepaRG_UGT1A6: Life Technologies and Expression Analysis (LTEA) Assay for UDP glucuronosyltransferase (UGT1A6) using HepaRG (AID 2283539; active = hit-call score of the fitted dose curve at least 0.9, where 1 is the maximum; inactive = score below 0.9); details: mRNA level, 48 h; actives raise or lower the signal
How it was run: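 Differentiated HepaRG cells, ~100,000/well, were exposed for 48 h in serum-free induction medium with 0.5% DMSO to 8-point half-log series topping at 100 uM, in duplicate. mRNA measured by Fluidigm TaqMan qRT-PCR, normalized to ACTB, GAPDH and POLR2A.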

[5] = read-out: X-box binding protein 1 (XBP1), XBP1 (gene 7494); assay: LTEA_HepaRG_XBP1: Life Technologies and Expression Analysis (LTEA) Assay for X-box binding protein 1 (XBP1) using HepaRG (AID 2283540; active = hit-call score of the fitted dose curve at least 0.9, where 1 is the maximum; inactive = score below 0.9); details: mRNA level, 48 h; actives raise or lower the signal
How it was run: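 Differentiated human HepaRG cells in serum-free induction medium exposed 48 h in duplicate to eight half-log concentrations up to 100 uM in 0.5% DMSO. XBP1 mRNA measured by Fluidigm TaqMan qRT-PCR, normalized to ACTB, GAPDH, POLR2A; bidirectional fitting against DMSO.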

[6] = TOX21_p53_BLA_p2_viability: Viability Assessment in the Tox21 HCT-116 p53 Agonism Beta-lactamase Assay, Phase 2 (AID 2283591);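 note: actives lower the ATP signal meaning cytotoxicity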
How it was run: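 HCT-116 p53-bla cells (4000/well) rested 5 h at 37C, then received compounds in DMSO (217-fold dilution) for 16 h at 37C, 5% CO2. After the CCF4 read, CellTiter-Glo was added; ATP luminescence was read after 30 min at room temperature.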

[7] = molecular target: Cellular tumor antigen p53 (Homo sapiens) (UniProt P04637); assay: TOX21_p53_BLA_p2_ratio: Tox21 HCT-116 p53 Agonism Beta-lactamase Assay, Ratio, Phase 2 (AID 2283592)
How it was run: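 First, HCT116 reporter cells settle for 5 h at 37C. Next, DMSO compound solutions are pinned in (217-fold dilution) and left 16 h. Finally, CCF4-AM substrate is loaded 2 h at room temperature and the 460/530 nm ratio read.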

[8] = TOX21_p53_BLA_p3_viability: Viability Assessment in the Tox21 HCT-116 p53 Agonism Beta-lactamase Assay, Phase 3 (AID 2283593);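 note: cells exposed to compound for 16 h before reading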
How it was run: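 HCT-116 cells (4000/well) rested 5 h at 37C, then got DMSO compounds by pin tool (217-fold dilution) for 16 h at 37C, 5% CO2. After the bla read, CellTiter-Glo was added and luminescence read at 30 min, room temperature.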

[9] = molecular target: Cellular tumor antigen p53 (Homo sapiens) (UniProt P04637); assay: TOX21_p53_BLA_p3_ratio: Tox21 HCT-116 p53 Agonism Beta-lactamase Assay, Ratio, Phase 3 (AID 2283596)
How it was run: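 Cells were seeded at 4000/well, rested 5 h at 37C, then dosed with DMSO compound solutions (217-fold dilution) for 16 h. CCF4-AM substrate was loaded for 2 h at room temperature, and the 460/530 nm emission ratio was fitted for gain of signal versus DMSO.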

[10] = TOX21_p53_BLA_p4_viability: Viability Assessment in the Tox21 HCT-116 p53 Agonism Beta-lactamase Assay, Phase 4 (AID 2283597);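 note: hits lower the luminescence signal meaning cytotoxicity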
How it was run: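 4000 HCT116 cells per well; 5 h attachment; compounds from DMSO, 217-fold dilution; 16 h at 37C. Then CCF4-AM, 2 h RT, followed by CellTiter-Glo, 30 min RT, luminescence. Decrease = cytotoxicity.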

[11] = TOX21_p53_BLA_p5_viability: Viability Assessment in the Tox21 HCT-116 p53 Agonism Beta-lactamase Assay, Phase 5 (AID 2283600)
How it was run: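 Decreased CellTiter-Glo luminescence denotes lost viability. Exposure: 16 h at 37C, 5% CO2, with compounds from DMSO stocks diluted 217-fold in wells of 4000 cells.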

[12] = molecular target: Cellular tumor antigen p53 (Homo sapiens) (UniProt P04637); assay: TOX21_p53_BLA_p4_ratio: Tox21 HCT-116 p53 Agonism Beta-lactamase Assay, Ratio, Phase 4 (AID 2283601)
How it was run: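 HCT116 cells carrying an inducible beta-lactamase reporter were plated at 4000 cells/well, rested 5 h, then exposed to compounds in DMSO (217-fold dilution) for 16 h at 37C. CCF4-AM substrate was loaded 2 h at room temperature; 460/530 nm emission ratio scored gain-of-signal versus DMSO.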

[13] = Tanguay_ZF_120hpf_MORT_legacy: (Legacy) Oregon State University Tanguay Lab 120 Hour Post-fertilization zebrafish Assay for Mortality (AID 2283633)
How it was run: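 Dechorionated Tropical 5D wild-type zebrafish embryos, one per well from 6 hpf, static exposure in 0.64% DMSO at 28C until 120 hpf. Mortality scored as binary by brightfield microscopy at 24 and 120 hpf.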

[14] = Tanguay_ZF_120hpf_YSE_legacy: (Legacy) Oregon State University Tanguay Lab 120 Hour Post-fertilization zebrafish Assay for Yolk Sac Edema (AID 2283634);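 for AC50: actives raise the incidence of yolk sac edema above the DMSO baseline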
How it was run: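 Dechorionated Tropical 5D wild-type zebrafish embryos were exposed statically, one per well, from 6 to 120 hpf at 28C in 0.64% DMSO. Yolk sac edema was scored present/absent by brightfield at 120 hpf, and dead embryos were excluded.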

[15] = Tanguay_ZF_120hpf_AXIS_legacy: (Legacy) Oregon State University Tanguay Lab 120 Hour Post-fertilization zebrafish Assay for Body Axis Malformation (AID 2283635)
How it was run: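 Dechorionated wild-type Tropical 5D zebrafish embryos, one per well, statically exposed from 6 hpf to 120 hpf at 28C in 0.64% DMSO final. Body axis malformation scored present/absent by brightfield microscopy at 120 hpf; dead embryos excluded.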

[16] = Tanguay_ZF_120hpf_EYE_legacy: (Legacy) Oregon State University Tanguay Lab 120 Hour Post-fertilization zebrafish Assay for Eye Malformation (AID 2283636);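 note: binary presence or absence of eye malformation scored by brightfield in 120 hpf larvae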
How it was run: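 Static waterborne exposure of dechorionated zebrafish embryos (strain Tropical 5D), 6 to 120 hpf, sealed plates at 28C, 0.64% DMSO vehicle. Eye malformation is scored as a binary endpoint, with gain of signal analysed relative to DMSO.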

[17] = Tanguay_ZF_120hpf_SNOU_legacy: (Legacy) Oregon State University Tanguay Lab 120 Hour Post-fertilization zebrafish Assay for Snout Malformation (AID 2283637)
How it was run: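 Dechorionated zebrafish, individually housed from 6 hpf in covered, sealed wells at 28C with 0.64% DMSO vehicle, were examined at 120 hpf for snout malformation. Responses were binary and analysed positive-direction relative to DMSO.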

[18] = LTEA_HepaRG_LDH_cytotoxicity: Cytotoxicity Assessment in the Life Technologies and Expression Analysis (LTEA) Assay (AID 2283563)
How it was run: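 Differentiated HepaRG cells in serum-free induction medium, exposed 48 h in duplicate to 8 half-log concentrations up to 100 uM in 0.5% DMSO. Cytotoxicity from LDH measured in spent medium, fit relative to DMSO.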

[19] = ATG_XTT_Cytotoxicity: Cytotoxicity Assessment in the Attagene TRANS-FACTORIAL HepG2 Assay (AID 2283584)
How it was run: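 HepG2 cells transiently transfected with GAL4-UAS multiple reporter units, dosed 24 h; cytotoxicity read by XTT as loss of signal versus DMSO baseline.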

Measured: AC50

Sequence of Cellular tumor antigen p53 (Homo sapiens) (P04637 whole entry, looked up): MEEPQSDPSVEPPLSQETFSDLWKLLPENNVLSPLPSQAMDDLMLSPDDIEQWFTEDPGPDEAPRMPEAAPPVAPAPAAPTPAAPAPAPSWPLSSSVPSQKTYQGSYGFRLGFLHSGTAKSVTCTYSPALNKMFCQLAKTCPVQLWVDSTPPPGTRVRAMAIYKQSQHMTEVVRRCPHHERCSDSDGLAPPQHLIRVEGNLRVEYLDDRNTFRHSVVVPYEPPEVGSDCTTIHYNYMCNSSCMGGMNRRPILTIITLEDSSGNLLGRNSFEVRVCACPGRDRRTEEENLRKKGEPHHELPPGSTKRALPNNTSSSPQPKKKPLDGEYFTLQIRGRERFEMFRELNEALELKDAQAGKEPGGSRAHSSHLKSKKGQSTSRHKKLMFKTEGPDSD

Oc1ccccc1O
active: [8] 74.5 µM | [10] 70.9 µM and 46.5 µM | [12] 73.5 µM
inactive: [1] | [2] | [3] | [4] | [5] | [6] | [7] | [8] | [9] | [11] | [12] | [13] | [14] | [15] | [16] | [17]

O=C1c2c(O)cccc2Cc2cccc(O)c21
inactive: all assays above

Cc1ccc(C(C)(C)C)c(O)c1
active: [10] 43.2 µM | [12] 69 µM
inactive: [1] | [2] | [3] | [4] | [5] | [19] | [6] | [7] | [8] | [9] | [11] | [12] | [13] | [14] | [15] | [17]

CC1=C(C)S(=O)(=O)CCS1(=O)=O
active: [1] 80 µM | [2] 50 µM | [4] 0.282 µM | [5] 91 µM
not listed: [8] | [11] | [17]
inactive: all other assays above

Cc1occc(=O)c1O
not listed: [2] | [6] | [7] | [8] | [9] | [10] | [11] | [12]
inactive: all other assays above

CCC(C)N(C)C(=O)c1cc2ccccc2c(-c2ccccc2Cl)n1 (centres undefined)
active: [3] 2.1 µM | [14] 20.4 µM
not listed: [1]
inactive: all other assays above

O=C1CCCCC1
inactive: [1] | [3] | [4] | [5] | [19] | [13] | [14] | [15] | [16] | [17]

CC(=O)O
inactive: [1] | [3] | [4] | [5] | [19] | [13] | [14] | [15] | [16]

CC(C)NCC(O)c1ccc(O)c(O)c1 (centres undefined)
inactive: [4] | [13] | [14] | [15] | [16] | [17]
active: [1] 0.179 µM | [3] 0.111 µM

COC(=O)CCC(=O)OC
not listed: [1] | [6]
inactive: all other assays above

O=C1NC(=O)C(c2ccccc2)(c2ccccc2)N1
active: [3] 19.3 µM
inactive: [1] | [4] | [5] | [18] | [19] | [13] | [14] | [15] | [16] | [17]

CC(=O)O[C@]1(C(C)=O)CC[C@H]2[C@@H]3C=C(Cl)C4=CC(=O)[C@@H]5C[C@@H]5[C@]4(C)[C@H]3CC[C@@]21C
active: [3] 72.3 µM | [4] 73.3 µM
inactive: [1] | [5] | [19] | [13] | [14] | [15] | [16] | [17]

CCCCCCCC(=O)OC
not listed: [1]
inactive: all other assays above
